Most compounds without a hit are left out; they make up all but 1.7% or so of the library.
Vif imaging = HIV Vif self-association inhibitors, primary screen, imaging, HEK293T, single point | 340,000 compounds, 0.35% hits | inhibition, % at 7.49 µM | HEK293T cells, Vif self-association by quenched fluorescence, 24 h; in the data active = inhibition above about 50%, passing the limit was not always enough; inconclusive = no clear call, values can overlap the other calls; inactive = below about 31%
FGF22 binding = binders of human FGF22 protein, primary screen, FGF22 synaptogenesis inhibitor project, biophysical, thermal shift, single point; Fibroblast growth factor 22 (Homo sapiens), Q9HCT0; recombinant FGF22 thermal shift, SYPRO orange fluorescence; percent of sucrose octasulfate shift, DMSO zero; activity (Tm shift, normalised), % at 9.99 µM; 340,000 compounds, 1.5% hits; AID 651658, 2012;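 active = mean Tm shift, scaled 0 neutral to 100 positive control, at about 1.3% or above, every replicate too, limit read from the data; inconclusive = no clear call, values can overlap the other calls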
Target sequence (Q9HCT0 whole entry, looked up): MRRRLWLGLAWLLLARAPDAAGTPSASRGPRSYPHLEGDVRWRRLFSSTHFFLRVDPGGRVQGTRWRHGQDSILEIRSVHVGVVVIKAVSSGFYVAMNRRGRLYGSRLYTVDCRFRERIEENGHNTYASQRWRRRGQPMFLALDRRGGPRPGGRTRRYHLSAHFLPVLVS
CFTR F508del cor = F508del CFTR correction, initial screen, CFBE line, single point | CFBE cells, YFP halide quenching; stimulated with forskolin plus potentiator P3; % fluorescence drop versus neutral controls | activity (quench increase), % at 7.58 µM | 350,000 compounds, 0.36% hits;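 active = mean added fluorescence quench of at least 8% versus neutral control, with both replicates also reaching 8%; inconclusive = only one of the mean or replicate conditions met; inactive = mean below 8% and not both replicates reaching 8%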;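 note: cells transiently co-express mutant CFTR-F508del with the halide-sensitive YFP; corrector assay measuring rescue of mutant channel to the surface after 24 h compound exposure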
A number is an active result; n = inactive; u = inconclusive; x = no result shown.

SMILES	Vif imaging	FGF22 binding	CFTR F508del cor
CN1/C(=C/c2cccc[n+]2C)Sc2ccccc21	118	n	n
Cc1ccc(C)n1-c1cccc(NC(=O)c2ccccc2)c1	n	x	x
CCOC(=O)/C=C/C(=O)Nc1cc(S(=O)(=O)Nc2ccc(OC)cc2)ccc1N1CCOCC1	100	n	n
O=C(NCc1ccccc1)c1sc(=S)n2c1[nH]c(=O)c1ccccc12	n	x	x
O=C(Nc1ccc(F)cc1)N1C[C@H]2[C@@H](c3ccccc31)[C@H](CO)N2C(=O)c1ccccn1	x	x	n
C/C=C/c1ccc([C@@H]2[C@H](CO)N(CC3CC3)[C@H]2CNC(=O)c2ccccc2)cc1	x	n	10
CCc1nnc(NC(=S)Nc2ccccc2)s1	n	n	x
C[C@@H]1CN([C@H](C)CO)C(=O)c2cc(NS(=O)(=O)c3cn(C)cn3)ccc2O[C@@H](C)CCCCO[C@H]1CN(C)Cc1ccc2c(c1)OCO2	x	n	n
CCCCNc1c(-c2ccc(SC(C)CC)c(OC)c2)nc2ccc(Cl)cn12 (stereo not drawn)	n	n	n
C[C@@H]1CN([C@H](C)CO)C(=O)c2cc(C3=CCCC3)cnc2O[C@H]1CN(C)C(=O)C1CCC1	x	n	n
Cc1ccc2nc(-c3cccs3)oc(=O)c2c1	n	43.4	n
Cc1ccc(C2c3c(-c4ccccc4)n[nH]c3C(=O)N2c2ccccc2)cc1 (stereo not drawn)	x	n	n
CCn1c(SCC(=O)NCC2CCCO2)nnc1-c1c[nH]c2ccccc12 (stereo not drawn)	n	x	x
COc1ccc(CNC(=O)C/C(C)=N/NC(=O)COc2ccc(C)cc2Br)cc1	n	43	n
CCN(c1ccccc1)S(=O)(=O)c1ccc(OC)c(NC(=O)c2ccco2)c1	n	43	n
Cc1cc(C(=O)NC2CCCCC2C)c2ccccc2n1 (stereo not drawn)	n	n	n
COc1ccc(-c2ccc3c(N)c(C(=O)c4ccc(OC)c(OC)c4)sc3n2)cc1	148	x	x
COc1ccc(S(=O)(=O)N2CC[C@@H]3[C@@H](CO)Nc4ccc(-c5ccc(C#N)cc5)cc4[C@@H]32)cc1	x	n	9.7
Cc1noc(C)c1NC(=O)Nc1ccc2c(c1)C(=O)N([C@H](C)CO)C[C@@H](C)[C@@H](CN(C)S(=O)(=O)c1ccc(F)cc1)OCCCC[C@H](C)O2	x	x	n
CC(NC(=O)COC(=O)c1ccccc1O)c1ccccc1 (stereo not drawn)	n	n	n
C[C@H](CO)N1C[C@H](C)[C@@H](CN(C)C(=O)Cc2cccnc2)Oc2cc(C3=CCCCC3)ccc2S1(=O)=O	x	n	n
COCCCNc1nnc(Cc2ccc(Cl)cc2)c(=O)[nH]1	n	n	10.5
CN(c1cccc(NC(=O)CN(c2cccc(F)c2)S(C)(=O)=O)c1)S(C)(=O)=O	n	43.0	n
CN(C)CCCOc1ccc(-c2cccc3nncn23)cn1	n	43	n
O=C1N=c2ccccc2=C1c1sc(=S)n(NC(=O)c2cccc(O)c2)c1O	n	16.7	n
SMILES	Vif imaging	FGF22 binding	CFTR F508del cor
O=C(NCC[C@@H]1CC[C@H](NS(=O)(=O)c2ccc(F)cc2)[C@@H](CO)O1)Nc1ccc(F)cc1	x	n	n
CO[C@H](CN(C)C(=O)Nc1ccc(C(F)(F)F)cc1)[C@H](C)CN(Cc1ccccc1Cl)[C@H](C)CO	x	n	n
C[C@@H]1CN([C@@H](C)CO)C(=O)c2cccc(NC(=O)C3CC3)c2O[C@@H]1CN(C)C(=O)Nc1cccc2ccccc12	x	n	n
COc1cccc2c(SCC(=O)N/N=C/c3ccc(O)cc3O)cc(C)nc12	n	3.0	x
Cc1ccc(-c2csc(Nc3ccc(S(N)(=O)=O)cc3)n2)o1	n	43	n
FC(F)(F)c1cccc(Oc2nc(-c3ccccc3)nnc2C(F)(F)F)c1	n	x	x
CCC(=O)N1CC[C@@H]2[C@H]1c1cc(C#Cc3cccc(OC)c3)ccc1N[C@@H]2CO	x	x	n
Cc1noc(C)c1S(=O)(=O)N(C)C[C@H]1OCCCC[C@H](C)Oc2ccc(NS(C)(=O)=O)cc2C(=O)N([C@H](C)CO)C[C@@H]1C	x	n	n
CNC(=O)C[C@H]1CC[C@H]2[C@@H](COc3ccc(NS(=O)(=O)c4cccc(F)c4)cc3C(=O)N2C)O1	x	n	n
CC(=O)c1ccc(OCc2cn(CC(=O)c3ccc(O)cc3)nn2)c(C)c1	n	n	n
Cn1c(=O)c2cc(NC(=S)NCc3ccccc3F)ccc2n1Cc1ccccc1	n	n	n
Cc1cccc(-c2ccc([C@H]3[C@@H](CO)N4CCCCN(C(=O)c5ccc6c(c5)OCO6)C[C@H]34)cc2)c1	x	n	n
CCOc1cc(/C=N/NC(=O)COc2nc(C)cc(COC)c2C#N)ccc1O	n	n	n
COC(=O)C1=C(C)N(Cc2ccccc2)C(=NCc2ccccc2)N[C@H]1c1ccccc1	n	n	n
CN(C)S(=O)(=O)c1cccc(C(=O)Nc2ccccc2)c1	n	43	n
CCOC(=O)c1c(NC(=O)CCC(=O)N2CCOCC2)sc2c1CC(C)(C)OC2	55.5	x	x
CCOc1ccc(CCNC(=O)CCOc2cc(C)ccc2C)cc1OCC	n	1.9	n
COCCNC(=S)N1CCN(C(c2ccccc2)c2ccccc2)CC1	n	n	n
CCCNC(=O)N1CC(=O)N2[C@H](C1)[C@@H](c1ccc(-c3ccc(C)cc3)cc1)[C@@H]2CO	x	x	n
CCOC(=O)C1CCN(C(=O)COC(=O)/C=C/c2ccc([N+](=O)[O-])cc2)CC1	n	n	n
CCOC(=O)c1ccccc1OCc1cc(/C=N/n2cnnc2)ccc1OC	94.0	x	x
O=C(NC[C@H]1[C@H](c2ccccc2)[C@H](CO)N1CC1CCCC1)c1ccccc1	x	n	n
Cc1ccc(S(=O)(=O)NC(CC(=O)OCc2ccccc2)C(=O)OCc2ccccc2)cc1 (stereo not drawn)	n	30	n
CCN(CC)CCNC(=O)C12CC3CC(CC(C3)C1)C2	n	x	x
O=C(C1COc2ccccc2O1)N1CCCC1 (stereo not drawn)	n	x	x
C[C@@H]1CN([C@H](C)CO)C(=O)c2cc(NC(=O)Nc3ccc4c(c3)OCO4)ccc2O[C@@H](C)CCCCO[C@@H]1CN(C)S(=O)(=O)c1cn(C)cn1	x	n	n
O=C(NCCc1c[nH]c2ccccc12)C(=O)NCC1OCCCN1S(=O)(=O)c1ccc(F)cc1 (stereo not drawn)	n	n	x
COc1cccc(NC(=O)N[C@H]2CC[C@@H](CC(=O)Nc3ccc(-c4ccccc4)cc3)O[C@@H]2CO)c1	x	n	n

Bioassay records deposited in PubChem BioAssay by Broad Institute.
